Screening data: PubChem, National Center for Advancing Translational Sciences (NCATS)
IP6K1 inh = IP6K1 kinase inhibition; Q92551; IP6K1 kinase, ADP-Glo luminescence, 2 h; active compounds read low; activity change, % (series mostly up to about 58 µM); hit rate 0.81% among 140,000; in the data active = activity change below about -25%; also: % is scaled to controls: 0 for no effect and ±100 for the full control effect
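ADP-Glo luminescence measures ADP made by human IP6K1 during a 2 h RT reaction with ATP/IP6 (mix at 1.3 mM/130 uM); top library doses 57.5 and 19.1 uM final.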
SNCA expr inhib = inhibitors of alpha-synuclein (SNCA) gene expression. Potency, µM (series often up to 57.2 µM), inactives show at the top dose activity change, negative = inhibition, usual class: inhibitors. hit rate 0.17% among 140,000. HEK-293 SNCA-luciferase knock-in, luminescence, 24 h;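 also: potency is read from the fitted curve at half-maximal effect; plate controls were DMSO cells for no effect and cell-free wells for full effect; nearly all actives have a fitted effect of over 45% in size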
KDM5B inhibitor = blocks human KDM5B histone demethylase activity; Potency, µM (doses to about 57.7 µM), hits mostly inhibitors; AID 1347165; hit rate 2.6% among 220,000; Q9UGL1; KDM5B demethylase, FDH-coupled NADH fluorescence (FDH is formaldehyde dehydrogenase); also: potency is read from the fitted curve at half-maximal effect; 0% is about no effect; nearly all actives have a fitted effect of over 70% in size
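Coupled FDH/NAD⁺ fluorescence readout. KDM5BΔAP 200 nM final; compound titration, 10 min RT preincubation; substrate mix 12.5 µM H3K4me3, 25 µM 2-OG, 50 µM Fe(II), 100 µM ascorbate, 0.25 mM NAD⁺, 0.25 U/mL FDH; ΔRFU over 30 min.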
SNCA viab count = cell viability loss counter-screen; AID 1671193; Potency, µM (highest dose often 57.1 µM), inactives show at the highest dose activity change, negative = cytotoxicity, usual class: cytotoxic; hit rate 0.12% among 150,000; HEK-293-SNCA-luc viability, GF-AFC fluorescence, 24 h;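 also: potency is read from the fitted curve at half-maximal effect; 0% = DMSO-treated cells and -100% = medium-only wells without cells; nearly all actives have a fitted effect of over 30% in size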
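HEK-293-SNCA-luc cells (1500/well) plated 24 h, then exposed 24 h to a dilution series; GF-AFC added 30 min at 37C, fluorescence 405/540 nm; normalised to medium-only and DMSO wells, Hill fit.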
The depositor's hits bear a star; i = inactive; ? = inconclusive; / = no result given; [ ] = dose if it differs, or a comment. Sampled rows, rich in hits. Any-hit rate of the full collection: about 2.9%. Unless noted, calls follow the shape of the dose curve; as a rule, active = well fitted curve in the direction sought with a large enough effect; inconclusive = small, poorly fitted or top-dose-only effect, or another doubt; inactive = no such curve, though single readings can be large; an effect the other way counts as inactive or inconclusive.

SMILES	IP6K1 inh	SNCA expr inhib	KDM5B inhibitor	SNCA viab count
COc1ccccc1-c1cc(C(=O)NCc2ccc(Cl)cc2)nn2cnnc12	15	4%[87.6 µM]	/	-15%[12.5 µM]
CCOC(=O)N1CCC2(CC1)N=C(CCC(C)C)NC2=O	11	?	i	3%
O=C(NCc1ccc(F)cc1)c1nc(-c2cccc(C(F)(F)F)c2)c2ccccn12	15	-5%	i	13%
CN1CCC2(C1)CN(CC1CC1)c1ccc(C(=O)Nc3ccccc3)cc12 (centres undefined)	8	90%[87.6 µM]	?	-17%[87.6 µM]
FC(F)(F)c1ccc(-c2noc([C@@H]3Cc4nc[nH]c4CN3Cc3cc4ccccc4o3)n2)cc1	-2	-30%	25µM*	-9%
CCC(Cn1ccnc1)NC(=O)c1cccc(NCc2ccc(F)cc2)c1 (centres undefined)	10	-5%	20µM*	-3%
Cc1cc(C)cc(-c2ccc(CN3CCCC(NC(=O)Cc4ccccn4)C3)cc2)c1 (centres undefined)	3	-10%	/	-8%
COc1ccc(-c2cc(C(=O)N3CCOCC3)c3c(C4CCCN4)nn(C)c3n2)cc1 (centres undefined)	-2	-10%	?	2%
CCOc1ccc(-c2cc3c(=O)n(CCNC(=O)Cc4cccs4)ccn3n2)cc1	-9	30%	32µM*	-13%
COCCNc1ncccc1-c1noc([C@@H]2CCCN2Cc2ccc(C(=O)O)cc2)n1	11	15%[87.6 µM]	35µM*	2%[87.6 µM]
CC(C)CN(C)C(=O)c1cc(-c2cnn(C(C)C)c2)nc2cc(F)ccc12	-5	?	28µM*	?
Cc1nc(CN2C(=O)OC3(CCN(C(=O)c4ccnn4C)CC3)C2(C)c2ccccc2)cs1 (centres undefined)	-12	10%	i	3%
COc1cc(/C=C2\Oc3cc(OC(=O)C(C)(C)C)ccc3C2=O)cc(OC)c1OC	/	/	i	/
Cc1nc(N(C)C)ncc1C(=O)N[C@@H]1CCNC[C@H]1O	16	-7%	14µM*	0%
COc1ccc2cc(CN3CCC(OC)CC3)c(-c3cccc(C)c3)nc2c1	13	-1%	25µM*	-19%
CCCc1noc(-c2cccn3c(CNC(=O)CC4CCCCC4)nnc23)n1	18	18%	?	2%
COc1ccc(NC(=O)c2ccc3c(c2)NC(C)(COc2ccccc2)CO3)cn1 (centres undefined)	1	?	32µM*	-17%[87.6 µM]
Cc1ccccc1CN1CC[C@H](c2nnc(-c3ccc(N(C)C)cc3)o2)C1	16	41%[87.6 µM]	32µM*	-1%[87.6 µM]
O=C(O)CCCC(=O)N[C@H]1CO[C@H]2[C@@H]1OC[C@@H]2Nc1nccc(-c2ccc3c(c2)OCO3)n1	0	?	28µM*	0%
Cc1ccc(-c2ccc3nnc(CNC(=O)Cc4cccc(C)c4)n3n2)cc1	-14	-9%	?	-8%
Cc1ccccc1-c1nc2cnccn2c1NCCC(=O)N(C)Cc1ccccc1	6	-16%	28µM*	22%
Cc1ccc(-c2cc(C(=O)N3CCC(Cc4nncn4CC4CC4)CC3)c3ccccc3n2)cc1C	11	1%	22µM*	-18%
CCc1noc(-c2cccn3c(CNC(=O)Cc4ccccc4C)nnc23)n1	34	-16%	25µM*	-3%
CCc1nc2nc(C)c(NS(=O)(=O)c3ccc(F)cc3)c(=O)n2[nH]1	/	/	i	/
COCCN(C)C[C@@H]1CN(C(=O)c2ccc(-c3ccco3)cc2)C[C@@H]1CO	18	-27%	32µM*	6%
SMILES	IP6K1 inh	SNCA expr inhib	KDM5B inhibitor	SNCA viab count
O=C1CCN(CC(O)COc2ccccc2)c2ccc(F)cc2CN1Cc1ccccc1 (centres undefined)	-6	/	/	/
O=C(Cc1n[nH]c(=O)c2ccccc12)NCC1(N2CCCCC2)CCCCC1	/	/	i	/
COCCNC(=O)c1cc(-c2ccc(OC)cc2)nc2c1c(C1CCCN1)nn2C (centres undefined)	-5	-1%	79µM*	4%
CCCCS(=O)(=O)N[C@@H]1CN(c2ncccn2)C[C@H]1CN(C)C	3	-12%	32µM*	-14%
CCCCN(C)C(=O)Cn1nc(C)c2sc(-c3ccccc3)nc2c1=O	9	-22%	28µM*	-21%
COc1ccc(F)cc1-c1cccc(C(=O)NCCNC(=O)c2cccnc2)c1	-6	/	/	/
O=C(NC1CCCN(c2ccnc3ccnn23)C1)c1cccc(Br)c1 (centres undefined)	-2	5%[87.6 µM]	/	-14%[87.6 µM]
Cc1ccc(N(C)S(=O)(=O)c2c(-c3cccc(F)c3)csc2C(=O)NCc2cccnc2)cc1	/	/	i	/
CN(C)c1cccc(C(=O)N2CCN(c3cc(-c4ccc(Cl)cc4)[nH]n3)CC2)c1	7	3%	32µM*	-23%
CC(C)NC(=O)NC[C@H]1O[C@@H](CO)[C@@H](O)[C@H]1N1CCN(c2ccccn2)CC1	-5	-22%	?	7%
COc1ccc(CNC(=O)c2nc(S(=O)(=O)Cc3ccccc3)ncc2Cl)cc1	-7	?	?	25µM*
